This passage reports residual activity results from ChEMBL document CHEMBL2218924, “A broad activity screen in support of a chemogenomic map for kinase signalling research and drug discovery” (Biochem J, 2013).

Test [1] deals with T1, Serine/threonine-protein kinase 17A (Homo sapiens) (UniProt Q9UEE5).
T1 sequence (whole entry): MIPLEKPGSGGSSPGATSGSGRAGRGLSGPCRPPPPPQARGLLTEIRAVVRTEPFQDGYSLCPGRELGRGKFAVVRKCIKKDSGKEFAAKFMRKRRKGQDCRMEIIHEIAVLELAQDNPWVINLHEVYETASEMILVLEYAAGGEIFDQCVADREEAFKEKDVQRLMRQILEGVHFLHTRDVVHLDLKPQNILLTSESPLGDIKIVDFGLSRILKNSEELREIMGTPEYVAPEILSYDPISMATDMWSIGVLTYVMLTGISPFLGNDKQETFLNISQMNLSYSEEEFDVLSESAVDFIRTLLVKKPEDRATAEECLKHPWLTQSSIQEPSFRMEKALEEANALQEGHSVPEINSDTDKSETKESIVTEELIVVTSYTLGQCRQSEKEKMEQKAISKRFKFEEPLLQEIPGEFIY
The settings on record: at 10 µM.

Test [2] addresses T2, Dual specificity tyrosine-phosphorylation-regulated kinase 2 (Homo sapiens) (UniProt Q92630).
T2 sequence (whole entry): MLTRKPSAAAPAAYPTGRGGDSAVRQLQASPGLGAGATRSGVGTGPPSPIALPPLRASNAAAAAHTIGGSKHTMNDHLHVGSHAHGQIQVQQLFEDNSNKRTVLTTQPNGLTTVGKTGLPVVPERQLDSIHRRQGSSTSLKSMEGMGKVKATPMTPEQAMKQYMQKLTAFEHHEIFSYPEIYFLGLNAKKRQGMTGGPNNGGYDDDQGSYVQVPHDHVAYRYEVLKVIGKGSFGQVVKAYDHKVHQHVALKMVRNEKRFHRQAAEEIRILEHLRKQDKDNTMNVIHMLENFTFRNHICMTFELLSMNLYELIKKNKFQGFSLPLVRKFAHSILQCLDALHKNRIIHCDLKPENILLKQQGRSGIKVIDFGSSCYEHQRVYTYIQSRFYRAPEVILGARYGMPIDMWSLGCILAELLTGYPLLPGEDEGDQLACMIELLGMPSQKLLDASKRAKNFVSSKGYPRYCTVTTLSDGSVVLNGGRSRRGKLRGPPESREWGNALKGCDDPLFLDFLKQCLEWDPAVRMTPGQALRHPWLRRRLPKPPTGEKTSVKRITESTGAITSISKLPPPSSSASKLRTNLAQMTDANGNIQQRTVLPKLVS
The settings on record: at 1 µM.

Test [3] addresses T2, Dual specificity tyrosine-phosphorylation-regulated kinase 2 (Homo sapiens). As to conditions: at 10 µM.
Test [4] addresses T3, Ephrin type-A receptor 1 (Homo sapiens) (UniProt P21709).
T3 sequence (whole entry): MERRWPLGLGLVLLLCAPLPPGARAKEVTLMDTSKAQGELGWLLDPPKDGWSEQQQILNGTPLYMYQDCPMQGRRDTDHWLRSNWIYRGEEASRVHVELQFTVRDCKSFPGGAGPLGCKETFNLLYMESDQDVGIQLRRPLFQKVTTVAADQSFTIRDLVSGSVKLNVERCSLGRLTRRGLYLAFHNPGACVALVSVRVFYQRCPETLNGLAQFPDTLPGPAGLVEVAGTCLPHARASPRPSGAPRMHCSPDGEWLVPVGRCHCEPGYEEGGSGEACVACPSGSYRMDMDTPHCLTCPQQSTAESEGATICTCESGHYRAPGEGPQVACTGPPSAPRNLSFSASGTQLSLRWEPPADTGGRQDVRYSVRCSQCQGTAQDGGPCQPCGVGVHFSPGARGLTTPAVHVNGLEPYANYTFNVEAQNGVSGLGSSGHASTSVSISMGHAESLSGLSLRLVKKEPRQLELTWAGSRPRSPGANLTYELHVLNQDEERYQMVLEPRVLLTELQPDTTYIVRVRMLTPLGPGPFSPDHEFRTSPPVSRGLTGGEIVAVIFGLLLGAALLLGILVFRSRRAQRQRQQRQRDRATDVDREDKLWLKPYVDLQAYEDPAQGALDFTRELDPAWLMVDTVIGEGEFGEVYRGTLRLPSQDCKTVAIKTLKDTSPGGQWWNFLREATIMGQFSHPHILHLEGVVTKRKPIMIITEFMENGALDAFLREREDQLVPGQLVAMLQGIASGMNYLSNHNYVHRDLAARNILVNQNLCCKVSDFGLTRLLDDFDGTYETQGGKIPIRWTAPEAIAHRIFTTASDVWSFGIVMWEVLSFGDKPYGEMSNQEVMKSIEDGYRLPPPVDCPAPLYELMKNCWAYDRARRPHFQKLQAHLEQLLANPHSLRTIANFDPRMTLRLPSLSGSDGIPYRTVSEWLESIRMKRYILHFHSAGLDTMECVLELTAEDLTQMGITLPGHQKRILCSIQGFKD
As to conditions: at 1 µM.

For test [5], the target named is T3, Ephrin type-A receptor 1 (Homo sapiens). As to conditions: at 10 µM.
The target in test [6] is Ephrin type-A receptor 2 (Homo sapiens) (UniProt P29317). As to conditions: at 1 µM.
Test [7] has the same target. The settings on record: at 10 µM.
Test [8] addresses T4, Ephrin type-A receptor 3 (Homo sapiens) (UniProt P29320).
T4 sequence (whole entry): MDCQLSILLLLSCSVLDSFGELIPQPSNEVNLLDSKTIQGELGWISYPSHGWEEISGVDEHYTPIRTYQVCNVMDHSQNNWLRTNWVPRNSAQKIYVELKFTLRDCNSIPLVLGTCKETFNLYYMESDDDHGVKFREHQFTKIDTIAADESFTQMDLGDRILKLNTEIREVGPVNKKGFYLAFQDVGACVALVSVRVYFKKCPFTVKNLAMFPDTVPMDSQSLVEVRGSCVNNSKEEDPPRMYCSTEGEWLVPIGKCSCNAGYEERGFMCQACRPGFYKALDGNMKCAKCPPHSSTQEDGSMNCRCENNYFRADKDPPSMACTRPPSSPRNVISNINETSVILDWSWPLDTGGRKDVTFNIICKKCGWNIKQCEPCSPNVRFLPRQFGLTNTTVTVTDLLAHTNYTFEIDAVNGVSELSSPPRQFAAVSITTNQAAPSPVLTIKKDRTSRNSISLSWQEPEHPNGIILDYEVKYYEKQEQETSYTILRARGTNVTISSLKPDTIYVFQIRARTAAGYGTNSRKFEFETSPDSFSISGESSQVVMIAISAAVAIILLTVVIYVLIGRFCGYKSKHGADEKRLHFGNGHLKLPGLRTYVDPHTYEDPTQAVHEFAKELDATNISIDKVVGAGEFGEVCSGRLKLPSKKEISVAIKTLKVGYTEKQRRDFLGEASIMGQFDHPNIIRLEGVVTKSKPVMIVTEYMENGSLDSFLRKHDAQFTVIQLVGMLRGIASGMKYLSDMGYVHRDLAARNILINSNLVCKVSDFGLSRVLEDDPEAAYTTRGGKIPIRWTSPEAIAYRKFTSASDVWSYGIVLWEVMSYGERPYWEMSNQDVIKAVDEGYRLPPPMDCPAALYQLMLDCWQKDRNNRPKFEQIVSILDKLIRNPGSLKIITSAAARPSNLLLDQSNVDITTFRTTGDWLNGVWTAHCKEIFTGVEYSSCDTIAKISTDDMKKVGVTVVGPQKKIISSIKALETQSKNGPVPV
As to conditions: at 1 µM.

For test [9], the target named is T4, Ephrin type-A receptor 3 (Homo sapiens). The settings on record: at 10 µM.
In test [10] the target is Ephrin type-A receptor 4 (Homo sapiens) (UniProt P54764). The settings on record: at 1 µM.
Test [11] shares this target. As to conditions: at 10 µM.
Test [12] has as its target Ephrin type-A receptor 5 (Homo sapiens) (UniProt P54756). As to conditions: at 1 µM.
The target is the same in test [13]. The settings on record: at 10 µM.
For test [14], the target named is Ephrin type-A receptor 7 (Homo sapiens) (UniProt Q15375). As to conditions: at 1 µM.
Test [15] has the same target. The settings on record: at 10 µM.
The target in test [16] is T5, Ephrin type-A receptor 8 (Homo sapiens) (UniProt P29322).
T5 sequence (whole entry): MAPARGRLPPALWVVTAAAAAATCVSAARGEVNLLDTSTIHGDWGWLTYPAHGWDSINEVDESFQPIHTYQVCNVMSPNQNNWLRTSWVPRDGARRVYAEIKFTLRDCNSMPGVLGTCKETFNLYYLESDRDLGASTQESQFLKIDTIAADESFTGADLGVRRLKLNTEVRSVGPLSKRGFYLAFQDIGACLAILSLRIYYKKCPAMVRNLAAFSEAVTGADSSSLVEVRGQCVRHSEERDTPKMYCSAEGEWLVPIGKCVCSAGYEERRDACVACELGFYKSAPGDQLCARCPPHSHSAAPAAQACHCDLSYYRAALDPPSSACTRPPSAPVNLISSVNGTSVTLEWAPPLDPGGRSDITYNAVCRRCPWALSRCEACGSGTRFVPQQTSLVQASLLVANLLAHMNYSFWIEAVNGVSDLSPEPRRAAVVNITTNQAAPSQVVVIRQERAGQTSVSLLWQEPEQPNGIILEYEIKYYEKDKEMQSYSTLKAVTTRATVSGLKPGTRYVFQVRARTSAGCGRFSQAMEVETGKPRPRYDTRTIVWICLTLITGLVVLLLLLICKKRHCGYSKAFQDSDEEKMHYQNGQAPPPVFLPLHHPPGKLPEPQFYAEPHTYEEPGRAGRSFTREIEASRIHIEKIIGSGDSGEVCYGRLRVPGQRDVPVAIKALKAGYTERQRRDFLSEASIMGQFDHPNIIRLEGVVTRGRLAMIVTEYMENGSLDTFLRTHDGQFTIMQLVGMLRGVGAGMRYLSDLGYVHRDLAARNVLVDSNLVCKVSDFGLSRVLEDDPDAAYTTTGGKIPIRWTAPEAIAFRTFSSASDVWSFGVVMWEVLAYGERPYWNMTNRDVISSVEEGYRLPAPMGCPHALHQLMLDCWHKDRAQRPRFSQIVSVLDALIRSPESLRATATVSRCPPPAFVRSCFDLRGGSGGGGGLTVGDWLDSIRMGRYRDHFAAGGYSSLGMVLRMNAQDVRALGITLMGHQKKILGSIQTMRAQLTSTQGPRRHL
The settings on record: at 1 µM.

Test [17] concerns the target T5, Ephrin type-A receptor 8 (Homo sapiens). As to conditions: at 10 µM.
Test [18] deals with T6, Ephrin type-B receptor 1 (Homo sapiens) (UniProt P54762).
T6 sequence (whole entry): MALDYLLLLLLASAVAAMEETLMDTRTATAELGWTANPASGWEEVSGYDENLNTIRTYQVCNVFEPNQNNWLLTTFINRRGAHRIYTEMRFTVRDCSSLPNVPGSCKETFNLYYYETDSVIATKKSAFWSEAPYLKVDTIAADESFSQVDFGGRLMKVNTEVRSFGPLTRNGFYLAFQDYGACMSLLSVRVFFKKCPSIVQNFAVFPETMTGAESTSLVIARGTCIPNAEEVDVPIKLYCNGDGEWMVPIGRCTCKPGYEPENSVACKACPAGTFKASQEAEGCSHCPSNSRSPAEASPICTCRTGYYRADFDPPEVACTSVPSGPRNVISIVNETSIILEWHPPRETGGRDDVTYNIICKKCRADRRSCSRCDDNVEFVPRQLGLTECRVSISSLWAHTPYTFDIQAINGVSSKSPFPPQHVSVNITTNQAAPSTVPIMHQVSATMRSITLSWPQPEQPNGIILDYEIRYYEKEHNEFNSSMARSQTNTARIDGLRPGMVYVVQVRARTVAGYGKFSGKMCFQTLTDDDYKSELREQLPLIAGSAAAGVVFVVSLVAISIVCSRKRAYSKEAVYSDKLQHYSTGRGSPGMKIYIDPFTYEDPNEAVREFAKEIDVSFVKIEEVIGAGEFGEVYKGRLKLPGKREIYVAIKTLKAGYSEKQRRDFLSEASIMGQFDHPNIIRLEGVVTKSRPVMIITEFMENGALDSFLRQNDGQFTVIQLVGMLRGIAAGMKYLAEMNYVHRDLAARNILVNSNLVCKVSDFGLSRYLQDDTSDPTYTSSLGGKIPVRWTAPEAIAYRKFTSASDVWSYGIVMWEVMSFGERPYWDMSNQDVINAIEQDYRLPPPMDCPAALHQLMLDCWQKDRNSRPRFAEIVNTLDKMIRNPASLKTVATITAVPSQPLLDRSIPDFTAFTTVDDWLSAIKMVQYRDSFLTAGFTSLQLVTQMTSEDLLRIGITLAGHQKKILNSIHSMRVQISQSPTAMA
The settings on record: at 1 µM.

Molecules are shown by their SMILES.

Chain of Ephrin type-A receptor 4 (Homo sapiens) (P54764 whole entry): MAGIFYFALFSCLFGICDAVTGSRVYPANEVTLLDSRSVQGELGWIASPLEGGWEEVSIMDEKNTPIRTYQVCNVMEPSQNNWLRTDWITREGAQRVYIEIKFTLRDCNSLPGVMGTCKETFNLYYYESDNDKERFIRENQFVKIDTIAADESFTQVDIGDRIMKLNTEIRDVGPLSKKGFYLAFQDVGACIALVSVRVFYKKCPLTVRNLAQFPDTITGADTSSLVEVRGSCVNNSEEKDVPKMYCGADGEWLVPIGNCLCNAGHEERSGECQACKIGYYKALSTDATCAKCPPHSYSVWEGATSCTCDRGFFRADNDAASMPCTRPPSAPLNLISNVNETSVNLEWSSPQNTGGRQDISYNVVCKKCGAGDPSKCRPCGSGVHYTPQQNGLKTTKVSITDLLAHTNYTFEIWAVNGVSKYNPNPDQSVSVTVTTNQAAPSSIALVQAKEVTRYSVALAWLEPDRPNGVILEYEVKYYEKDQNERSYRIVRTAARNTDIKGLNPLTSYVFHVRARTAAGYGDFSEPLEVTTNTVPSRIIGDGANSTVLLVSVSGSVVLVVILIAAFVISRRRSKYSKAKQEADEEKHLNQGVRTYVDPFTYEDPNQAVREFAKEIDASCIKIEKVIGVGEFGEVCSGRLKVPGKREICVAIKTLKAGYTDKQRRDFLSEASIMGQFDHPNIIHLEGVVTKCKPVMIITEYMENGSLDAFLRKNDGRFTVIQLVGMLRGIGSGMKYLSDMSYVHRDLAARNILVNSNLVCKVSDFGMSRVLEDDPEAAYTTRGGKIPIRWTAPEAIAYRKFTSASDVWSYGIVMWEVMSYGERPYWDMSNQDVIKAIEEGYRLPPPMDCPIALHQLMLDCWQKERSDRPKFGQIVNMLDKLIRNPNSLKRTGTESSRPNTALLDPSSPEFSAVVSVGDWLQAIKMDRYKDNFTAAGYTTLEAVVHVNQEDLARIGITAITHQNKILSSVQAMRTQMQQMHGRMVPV
Chain of Ephrin type-A receptor 2 (Homo sapiens) (P29317 whole entry): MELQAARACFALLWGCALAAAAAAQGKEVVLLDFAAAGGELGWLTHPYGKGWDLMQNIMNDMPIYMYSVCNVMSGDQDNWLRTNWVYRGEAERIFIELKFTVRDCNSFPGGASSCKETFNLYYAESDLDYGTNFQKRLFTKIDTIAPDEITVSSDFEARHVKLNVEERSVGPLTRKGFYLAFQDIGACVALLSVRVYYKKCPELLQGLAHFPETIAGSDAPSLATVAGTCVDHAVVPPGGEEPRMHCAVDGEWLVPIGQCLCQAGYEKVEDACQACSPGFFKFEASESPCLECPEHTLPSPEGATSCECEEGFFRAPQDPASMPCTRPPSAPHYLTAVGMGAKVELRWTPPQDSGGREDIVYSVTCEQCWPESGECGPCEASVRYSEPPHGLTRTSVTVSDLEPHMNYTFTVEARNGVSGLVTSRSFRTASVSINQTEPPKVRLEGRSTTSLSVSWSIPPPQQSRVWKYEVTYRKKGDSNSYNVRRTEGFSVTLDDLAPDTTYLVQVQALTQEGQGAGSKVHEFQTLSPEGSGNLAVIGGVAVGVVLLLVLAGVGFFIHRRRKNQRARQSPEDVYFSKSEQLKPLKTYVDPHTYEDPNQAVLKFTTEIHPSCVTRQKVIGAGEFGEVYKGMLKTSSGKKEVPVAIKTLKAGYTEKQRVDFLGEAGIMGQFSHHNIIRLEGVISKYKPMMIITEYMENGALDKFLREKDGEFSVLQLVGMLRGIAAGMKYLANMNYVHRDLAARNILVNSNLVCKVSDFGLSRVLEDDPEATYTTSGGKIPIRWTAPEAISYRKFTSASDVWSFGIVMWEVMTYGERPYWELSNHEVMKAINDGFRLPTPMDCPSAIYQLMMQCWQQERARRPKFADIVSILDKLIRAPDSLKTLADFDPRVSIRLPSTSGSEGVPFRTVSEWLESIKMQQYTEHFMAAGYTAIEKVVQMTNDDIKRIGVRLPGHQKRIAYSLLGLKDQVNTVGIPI
Chain of Ephrin type-A receptor 5 (Homo sapiens) (P54756 whole entry): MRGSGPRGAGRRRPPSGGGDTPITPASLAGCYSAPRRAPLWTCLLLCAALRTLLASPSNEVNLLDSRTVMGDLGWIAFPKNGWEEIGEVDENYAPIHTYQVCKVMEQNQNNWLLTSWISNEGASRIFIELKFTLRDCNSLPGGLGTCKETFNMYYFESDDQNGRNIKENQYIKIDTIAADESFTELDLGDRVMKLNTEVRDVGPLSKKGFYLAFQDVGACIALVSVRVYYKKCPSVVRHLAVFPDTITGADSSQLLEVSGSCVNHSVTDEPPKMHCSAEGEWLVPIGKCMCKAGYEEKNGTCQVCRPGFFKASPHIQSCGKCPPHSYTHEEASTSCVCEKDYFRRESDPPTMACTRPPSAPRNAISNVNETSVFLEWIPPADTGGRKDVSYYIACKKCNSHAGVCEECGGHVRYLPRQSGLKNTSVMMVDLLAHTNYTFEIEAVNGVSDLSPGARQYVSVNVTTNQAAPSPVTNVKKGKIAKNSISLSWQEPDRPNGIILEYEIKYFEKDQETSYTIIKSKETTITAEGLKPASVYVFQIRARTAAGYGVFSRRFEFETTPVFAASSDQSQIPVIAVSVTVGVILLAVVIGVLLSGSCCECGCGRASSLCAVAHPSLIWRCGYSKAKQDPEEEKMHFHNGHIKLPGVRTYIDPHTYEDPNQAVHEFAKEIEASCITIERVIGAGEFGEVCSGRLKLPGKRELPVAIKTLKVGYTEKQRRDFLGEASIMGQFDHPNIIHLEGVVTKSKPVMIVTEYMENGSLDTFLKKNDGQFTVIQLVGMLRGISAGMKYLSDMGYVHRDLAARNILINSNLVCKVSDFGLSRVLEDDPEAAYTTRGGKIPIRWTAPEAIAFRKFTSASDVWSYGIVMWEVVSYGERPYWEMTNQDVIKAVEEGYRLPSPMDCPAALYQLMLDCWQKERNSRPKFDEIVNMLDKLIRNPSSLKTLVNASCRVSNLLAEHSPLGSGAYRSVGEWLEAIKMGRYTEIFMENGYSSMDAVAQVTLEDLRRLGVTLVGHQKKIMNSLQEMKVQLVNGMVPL
Chain of Ephrin type-A receptor 7 (Homo sapiens) (Q15375 28-998 limits assumed): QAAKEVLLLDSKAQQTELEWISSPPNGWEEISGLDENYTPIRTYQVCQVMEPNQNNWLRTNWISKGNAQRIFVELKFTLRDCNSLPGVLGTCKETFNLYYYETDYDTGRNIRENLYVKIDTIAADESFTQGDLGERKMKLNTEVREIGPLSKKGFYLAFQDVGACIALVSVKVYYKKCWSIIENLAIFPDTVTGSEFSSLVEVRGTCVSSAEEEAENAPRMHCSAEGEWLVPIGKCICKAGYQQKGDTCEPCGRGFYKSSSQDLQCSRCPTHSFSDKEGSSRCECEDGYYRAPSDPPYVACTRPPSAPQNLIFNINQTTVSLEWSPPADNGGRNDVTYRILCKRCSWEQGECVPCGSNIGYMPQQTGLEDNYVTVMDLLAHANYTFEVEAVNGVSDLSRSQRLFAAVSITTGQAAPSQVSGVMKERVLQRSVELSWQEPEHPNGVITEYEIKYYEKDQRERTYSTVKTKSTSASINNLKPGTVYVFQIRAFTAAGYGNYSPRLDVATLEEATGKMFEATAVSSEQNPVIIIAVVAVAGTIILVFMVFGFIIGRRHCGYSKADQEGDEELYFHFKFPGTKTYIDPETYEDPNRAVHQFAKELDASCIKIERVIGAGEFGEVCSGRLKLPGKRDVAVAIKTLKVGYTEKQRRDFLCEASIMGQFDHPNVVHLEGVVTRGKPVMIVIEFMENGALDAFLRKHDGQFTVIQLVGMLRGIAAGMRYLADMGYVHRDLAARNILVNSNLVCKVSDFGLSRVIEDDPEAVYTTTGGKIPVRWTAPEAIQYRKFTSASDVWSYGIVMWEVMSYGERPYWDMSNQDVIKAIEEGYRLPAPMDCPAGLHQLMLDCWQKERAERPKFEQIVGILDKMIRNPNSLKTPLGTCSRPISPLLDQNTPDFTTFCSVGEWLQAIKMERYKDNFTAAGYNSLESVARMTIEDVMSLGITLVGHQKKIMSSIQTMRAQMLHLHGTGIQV

Turning to `Cn1cc(/C=C2\C(=O)Nc3ccc(S(N)(=O)=O)cc32)c2ccccc21`, the residual activity (as a rule, the signal under treatment as a percentage of the control signal) in test [1] was 3%; in test [2] it was 102%; in test [3] it was 99%; in test [4] it was 89%; in [5], 107%; in test [6], 100%. The residual activity turned out to be 72% in test [7]; 50% in test [8]; 13% in test [9]; 96% in [10]; 89% in test [11]; 54% in test [12]. Moreover, the residual activity was found to be 53% in [13]; 32% in test [14]; 9% in test [15]; 88% in test [16]; 54% in [17]; 66% in test [18].
For `COc1ccc(OC)c2c(=S)c3ccccc3[nH]c12`, the residual activity in [1] was 97%; in [2], 90%; in [3] it was 66%; in [4], 113%; in test [5], 88%; in test [6], 96%. Moreover, the residual activity in test [7] came to 101%; in test [8], 90%; in [9], 97%; in [10], 100%; in test [11], 105%; in test [12] it was 101%. The residual activity was determined as 96% in test [13]; 92% in [14]; 89% in test [15]; 96% in [16]; 100% in test [17]; 97% in [18].
